Bioassay records (PubChem)
Statin myotox sup = protects C2C12 myotubes from simvastatin toxicity; AID 602340; rescue of ATP level, % at 7.49 µM; ATP luminescence, 48 h; scaled: DMSO 0, geranylgeraniol control 100; actives 0.78% (n = 330,000);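 active = mean ATP rescue above about 67%, or every replicate alone reaching that limit, limit read from the data, passing the limit was not always enough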;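 also: myotubes were challenged with 10 µM simvastatin during compound exposure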
ARNT-TACC3 inh = ARNT/TACC3 interaction disruption. Q9Y6A5. AlphaScreen His-ARNT PAS-B/GST-TACC3 binding, luminescence; TACC3 fragment carries E629A point mutation. inhibition, % at 9.99 µM. actives 0.66% (n = 390,000). AID 623870;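 active = mean inhibition of replicates at least 50% and at least half of replicates each reaching 50%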
CFTR F508del cor = CFTR F508del correction in bronchial cells | activity (quench increase), % at 7.58 µM | actives 0.36% (n = 350,000) | CFBE cells, YFP halide quenching; stimulated with forskolin plus potentiator P3; % fluorescence drop versus neutral controls | AID 720511;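 active = mean added fluorescence quench of at least 8% versus neutral control, with both replicates also reaching 8%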;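 also: cells transiently co-express mutant CFTR-F508del with the halide-sensitive YFP; corrector assay measuring rescue of mutant channel to the surface after 24 h compound exposure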
PglD DTNB = PglD (C. jejuni) enzyme inhibition. actives 0.098% (n = 360,000). inhibition, % at 12.5 µM. purified PglD enzyme, DTNB colorimetric CoA detection; in the data active = inhibition above about 16%, passing the limit was not always enough
Large screens that a line does not name were inactive; ! = not confirmed by another sample. Most compounds without a hit are left out; they make up all but 1.4% or so of the library.

N#Cc1ccccc1NC(=O)CSC1=Nc2ccccc2C2CC=NN12 (configuration not stated)	none
O=C(C[C@H]1C=C[C@H](NC(=O)C2CC2)[C@@H](CO)O1)NCc1ccncc1	none
COc1ccccc1C(=O)NC(=S)/C=C1/N(C)c2ccccc2C1(C)C	CFTR F508del cor 10.0 (no result: Statin myotox sup, PglD DTNB)
O=C1C(c2ccc(F)cc2)N(C2CCCCC2)C(=O)CN1C1CCCC1 (configuration not stated)	none (no result: CFTR F508del cor)
COc1ccccc1-c1ccc2c(c1)O[C@@H](CN(C)S(=O)(=O)c1ccc(F)cc1)[C@@H](C)CN([C@H](C)CO)S2(=O)=O	none
N#CCSc1nc2cc(C(=O)N3CCC(C(N)=O)CC3)ccc2c2nc3ccccc3n12	ARNT-TACC3 inh 46.9 (no result: CFTR F508del cor)
COCC(C)n1c(SCC(=O)N2CC(=O)Nc3ccccc32)nc2ccccc2c1=O (configuration not stated)	CFTR F508del cor 15
Cc1ccc2[nH]c3nc(NN)nnc3c2c1	ARNT-TACC3 inh 61
O=C(CCCCn1c(=O)c2ccccc2n(CC(=O)NC2CCCC2)c1=O)NCc1ccco1	none (no result: CFTR F508del cor)
N#Cc1c(/N=C/c2cccs2)sc2c1CCC2	none (no result: CFTR F508del cor)
Oc1cccc2ccc(Nc3ccccn3)nc12	ARNT-TACC3 inh 64 (no result: Statin myotox sup, CFTR F508del cor)
C[C@H]1CN([C@@H](C)CO)C(=O)Cc2cc(NS(=O)(=O)c3ccc(F)cc3)ccc2O[C@@H]1CN(C)Cc1ccc(Cl)c(Cl)c1	Statin myotox sup 68.8 (no result: ARNT-TACC3 inh, PglD DTNB)
Cn1c(CO)cnc1SCc1ccc(Cl)cc1	PglD DTNB 26 (no result: CFTR F508del cor)
N#Cc1cccc(-c2ccc3c(c2)[C@@H]2[C@@H](CCN2Cc2ccncc2)[C@@H](CO)N3)c1	ARNT-TACC3 inh 25
CCOC(=O)C1=C(C)C(c2ccc(OC)cc2OC)NC(=O)N1 (configuration not stated)	none (no result: CFTR F508del cor, PglD DTNB)
COc1cccc(C(=O)Nc2ccncc2)c1OC	none
O=[N+]([O-])c1ccccc1N=Nc1ccc(O)cc1O	none (no result: ARNT-TACC3 inh)
C[C@@H]1CN([C@H](C)CO)C(=O)c2cc(C#CC3(O)CCCC3)cnc2O[C@@H]1CN(C)Cc1ccccn1	none
CC(=O)N1CCN(C(=O)c2cc(C)nc3ccccc23)CC1	none (no result: Statin myotox sup, PglD DTNB)
CCC(=O)N1CCc2cc(S(=O)(=O)NCCCN3CCN(Cc4ccccc4)CC3)ccc21	Statin myotox sup 156 (no result: CFTR F508del cor)
COC(=O)c1cn(C(=O)c2ccc(C)cc2C)c2ccccc12	CFTR F508del cor 10.8 (no result: Statin myotox sup, PglD DTNB)
c1ccc(-c2nc(-c3ccccn3)nc(-c3ccccn3)n2)nc1	ARNT-TACC3 inh 51
CCOC(=O)C1=C(C)C(c2ccccc2O)NC(=O)N1 (configuration not stated)	Statin myotox sup 87 (no result: CFTR F508del cor)
COc1cc(/C=C2/C(=O)N(c3ccc(C(=O)O)cc3)N=C2C)cc(OC)c1O	ARNT-TACC3 inh 12
O=C(C[C@@H]1C=C[C@@H](NS(=O)(=O)c2ccccc2)[C@@H](CO)O1)N1CCC(Cc2ccccc2)CC1	none (no result: Statin myotox sup, ARNT-TACC3 inh, PglD DTNB)
Cc1ccc(S(=O)(=O)N(C)C[C@@H]2Oc3ncc(C#Cc4cccc(F)c4)cc3C(=O)N([C@H](C)CO)C[C@@H]2C)cc1	Statin myotox sup 100
CC(=O)Nc1ccc(-c2csc(NC(=O)CCNC(=O)c3ccco3)n2)cc1	none (no result: ARNT-TACC3 inh)
O=C1NC(=NCc2ccccc2)NC1(c1ccccc1)c1ccccc1	Statin myotox sup 101
COc1cccc(CCNC(=O)CC2C(=O)NCCN2Cc2ccc(Cl)c(F)c2)c1 (configuration not stated)	none
COc1ccc(S(=O)(=O)N(Cc2cccs2)C2CCCC2)cc1	Statin myotox sup 106 (no result: CFTR F508del cor)
COc1cc(/C=N/NC(=O)c2ccc(CN3C(=O)c4cccc5cccc3c45)cc2)cc(OC)c1O	Statin myotox sup 87
c1ccc(Nc2ccccc2Nc2ccccn2)nc1	none (no result: PglD DTNB)
O=C(N/N=C/c1c(O)n(Cc2ccco2)c(=O)[nH]c1=O)c1ccccc1	ARNT-TACC3 inh 62.5 (no result: Statin myotox sup)
COc1ccc(S(=O)(=O)N2CCCCN3[C@H](CO)[C@H](c4ccc(C#CC(C)C)cc4)[C@H]3C2)cc1	none
Cc1ccc(S(=O)(=O)N(C)c2ccc(C(=O)N3CCCCC3)cc2)cc1	none (no result: CFTR F508del cor)
O=C(CCCN1CCC(O)(c2cccc(C(F)(F)F)c2)CC1)c1ccc(F)cc1	CFTR F508del cor 8.3
COc1ccc(CC(=O)NCc2ccc(-n3cccc3)cc2)cc1OC	CFTR F508del cor 11
COCC(=O)N(C)C[C@H]1Oc2cc(C#Cc3cccnc3)ccc2S(=O)(=O)N([C@H](C)CO)C[C@H]1C	ARNT-TACC3 inh active!
CC=Cc1ccc2n(c1=O)C[C@@H]1[C@@H](CO)[C@H](C(=O)NCCc3cn(C)cn3)N(C(=O)C3CC3)[C@H]21 (mixture of isomers)	none
O=S(=O)(N[C@@H]1CC[C@H](CCn2cc(-c3cccc(F)c3)nn2)O[C@@H]1CO)c1ccc(F)cc1	none
COc1ccccc1N1CCN(Cc2nc3ccccc3[nH]2)CC1	none
CC(C)c1cn(CC[C@@H]2CC[C@H](NC(=O)C3CCCC3)[C@H](CO)O2)nn1	none
COc1ccc(C(N)CCc2ccc(C)o2)cc1 (configuration not stated)	Statin myotox sup 136.9 (no result: CFTR F508del cor)
CC(C)NC(=O)N(C)C[C@H]1Oc2ccc(NS(=O)(=O)c3ccc(F)cc3)cc2C(=O)N([C@H](C)CO)C[C@H]1C	none
O=C(NN1C(=O)CSC1=S)C(=O)NN1C(=O)CSC1=S	ARNT-TACC3 inh 59
C/C=C/c1ccc([C@H]2[C@H]3CN(C(=O)Nc4cccc(OC)c4)CC(=O)N3[C@H]2CO)cc1	none (no result: Statin myotox sup, ARNT-TACC3 inh, PglD DTNB)
Cc1cc(NS(=O)(=O)c2ccc(Cl)cc2)nn1CC(=O)NCc1ccco1	Statin myotox sup 98 (no result: CFTR F508del cor)
Cc1ccc(C(=O)N/C(=C\c2cccs2)C(=O)NCCCn2ccnc2)cc1C	ARNT-TACC3 inh 71 (no result: Statin myotox sup, CFTR F508del cor)
COc1ccc(NC(=O)CCC(=O)Nc2cc(OC)c(NC(=O)c3cccs3)cc2OC)cc1	none
COc1ccc2c3c(n(C)c2c1)[C@@H](CO)N(C(=O)NC(C)C)CC31CN(Cc2nccs2)C1	none (no result: Statin myotox sup, ARNT-TACC3 inh, PglD DTNB)
